Measured values as given in the supplement of paper PMC13380429.

Assays:
[1] = tested on: Vero E6 infected with SARS-CoV-2; assay: morphology score (similarity to uninfected cells); higher = more like uninfected cells; details: 24 h
[2] = tested on: Vero E6 infected with SARS-CoV-2; assay: SARS-CoV-2 infection rate relative to infected DMSO; higher = more infection, active = 60 or less; details: 24 h

SMILES | morphology score [1] | SARS-CoV-2 infection rate [2]
CC1(C)NC(=O)N(c2ccc([N+](=O)[O-])c(C(F)(F)F)c2)C1=O [nilutamide] (10 µM) | 0.15 | 108% (inactive)
CC(C)(F)C[C@H](N[C@@H](c1ccc(-c2ccc(S(C)(=O)=O)cc2)cc1)C(F)(F)F)C(=O)NC1(C#N)CC1 [odanacatib] (10 µM) | 0.161 | 96.5% (inactive)
O=C(NC1CCN(CCCCC2(C(=O)NCC(F)(F)F)c3ccccc3-c3ccccc32)CC1)c1ccccc1-c1ccc(C(F)(F)F)cc1 [lomitapide] (0.833333 µM) | 0.223 | 87.5% (inactive)
Cc1c(C)c2c(c(C)c1O)CCC(C)(COc1ccc(CC3SC(=O)NC3=O)cc1)O2 (stereo not drawn) [troglitazone] (10 µM) | 0.342 | 89% (inactive)
CSc1ccc(C(=O)/C=C/c2cc(C)c(OC(C)(C)C(=O)O)c(C)c2)cc1 [elafibranor] (10 µM) | 0.00446 | 110% (inactive)
Oc1ccc2ccccc2c1Cc1c(O)ccc2ccccc12 (10 µM) | 0.0699 | 104% (inactive)
COc1ccccc1OCC(O)CNC(C)C (stereo not drawn) [moprolol] (10 µM) | 0.0947 | 100% (inactive)
CCCN[C@H]1CCc2nc(N)sc2C1 [pramipexole] (10 µM) | 0.032 | 120% (inactive)
O=C(Nc1ccc(OC(F)(F)F)cc1)c1sccc1NCc1ccnc2ccccc12 (10 µM) | 0.0678 | 90% (inactive)
N=C(N)N/N=C/c1c(Cl)cccc1Cl [guanaben-acetate] (10 µM) | -0.127 | 114% (inactive)
CC(C)C[C@H](NC(=O)[C@H](CCCCN)NC(=O)[C@H](CCCNC(=N)N)NC(=O)[C@H](C)NC(=O)[C@H](CO)NC(=O)[C@H](CCCCN)NC(=O)[C@H](CCCNC(=N)N)NC(=O)[C@H](C)NC(=O)CNC(=O)[C@@H](NC(=O)[C@H](Cc1ccccc1)NC(=O)CNC(=O)CNC(=O)[C@@H](N)Cc1ccccc1)[C@@H](C)O)C(=O)N[C@@H](C)C(=O)N[C@@H](CC(N)=O)C(=O)N[C@@H](CCC(N)=O)C(=O)O [orphanin-fq] (10 µM) | 0.0454 | 112% (inactive)
Cc1cc(C(=O)Nc2nc3cccc(Cl)c3n2[C@@H]2CCCCN(C(=O)/C=C/CN(C)C)C2)ccn1 (0.833333 µM) | -0.2 | 110% (inactive)
Nc1ccn([C@H]2CO[C@@H](CO)S2)c(=O)n1 [apricitabine] (10 µM) | 0.071 | 108% (inactive)
CC[C@H](C)[C@@H]1NC(=O)[C@H](Cc2ccc(O)cc2)NC(=O)[C@@H](N)CSSC[C@@H](C(=O)N2CCC[C@H]2C(=O)N[C@@H](CC(C)C)C(=O)NCC(N)=O)NC(=O)[C@H](CC(N)=O)NC(=O)[C@H](CCC(N)=O)NC1=O [oxytocin] (10 µM) | -0.0591 | 110% (inactive)
CN1CCCCC1Cn1cc(C(=O)c2cc([N+](=O)[O-])ccc2I)c2ccccc21 (stereo not drawn) (10 µM) | 0.612 | 72.5% (inactive)
CC(C)(C)C(=O)CN1C(=O)[C@H](NC(=O)Nc2cccc(C(=O)O)c2)CN(C2CCCCC2)c2ccccc21 [nastorazepide] (10 µM) | -0.0136 | 104% (inactive)
CS(=O)(=O)OC[C@H](O)[C@@H](O)COS(C)(=O)=O [treosulfan] (10 µM) | -0.204 | 118% (inactive)
CCCCc1ncc(/C=C(\Cc2cccs2)C(=O)O)n1Cc1ccc(C(=O)O)cc1 [eprosartan] (10 µM) | 0.0906 | 106% (inactive)
CC(=O)c1ccc(NS(C)(=O)=O)c(Oc2ccc(F)cc2F)c1 (10 µM) | 0.115 | 92.5% (inactive)
CN(Cc1ccccc1)C(=O)[C@H](Cc1ccc2ccccc2c1)NC(=O)[C@@H]1CCCN1C(=O)Nc1ccccc1[N+](=O)[O-] (10 µM) | 0.00351 | 108% (inactive)
Cn1c(=O)c2c(ncn2C)n(C)c1=O [caffeine] (10 µM) | -0.174 | 113% (inactive)
C[C@H](CCC(=O)O)[C@H]1CC[C@H]2[C@@H]3CC[C@@H]4C[C@H](O)CC[C@]4(C)[C@H]3CC[C@]12C [lithocholic-acid] (10 µM) | 0.0318 | 110% (inactive)
CCC(=O)NC1CCc2cccc(OC)c2C1 (stereo not drawn) (10 µM) | -0.0478 | 93.5% (inactive)
CCc1nn(CCO)c(CC)c1Oc1cc(C#N)cc(C#N)c1 [lersivirine] (10 µM) | 0.162 | 97% (inactive)
